The labels stand for the following.
T1: RBFOX1 RRM RbFoxmut (Fox-RRM*) (Homo sapiens, UniProt Q9NWB1 109-208, R118D;E147R;N151S;E152T)
T1 sequence: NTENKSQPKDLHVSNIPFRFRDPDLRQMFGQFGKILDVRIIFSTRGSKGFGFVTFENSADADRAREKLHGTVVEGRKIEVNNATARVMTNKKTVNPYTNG

B1: AGACGGA (DNA:RNA)
RNA: GGGAGACCGGAAUUCAGAUUGUCCAGACGGAUUAAAUCCCGUCGUAGCCACCA
DNA 1: CAATCTGAATTCCGGTCTCCC
DNA 2: TGGTGGCTACGACGGGATT
B2: CACCGUU (DNA:RNA)
RNA: B1 RNA with A25C, G26A, A27C, G30U, A31U
DNA 1: CAATCTGAATTCCGGTCTCCC
DNA 2: TGGTGGCTACGACGGGATT
B3: GUGUCCA (DNA:RNA)
RNA: B1 RNA with A25G, G26U, A27G, C28U, G29C, G30C
DNA 1: CAATCTGAATTCCGGTCTCCC
DNA 2: TGGTGGCTACGACGGGATT
B4: CCCAAUU (DNA:RNA)
RNA: GGGAGACCGGAAUUCAGAUUGUCCCCCAAUUUUAAAUCCCGUCGUAGCCACCA
DNA 1: CAATCTGAATTCCGGTCTCCC
DNA 2: TGGTGGCTACGACGGGATT
B5: GUAUUUG (DNA:RNA)
RNA: B1 RNA with A25G, G26U, C28U, G29U, G30U, A31G
DNA 1: CAATCTGAATTCCGGTCTCCC
DNA 2: TGGTGGCTACGACGGGATT
B6: CCUUCAG (DNA:RNA)
RNA: B4 RNA with C27U, A28U, A29C, U30A, U31G
DNA 1: CAATCTGAATTCCGGTCTCCC
DNA 2: TGGTGGCTACGACGGGATT
B7: UGUCGGU (DNA:RNA)
RNA: B1 RNA with A25U, A27U, A31U
DNA 1: CAATCTGAATTCCGGTCTCCC
DNA 2: TGGTGGCTACGACGGGATT
B8: ACGAACU (DNA:RNA)
RNA: B4 RNA with C25A, C27G, U30C
DNA 1: CAATCTGAATTCCGGTCTCCC
DNA 2: TGGTGGCTACGACGGGATT
B9: UGCUGGC (DNA:RNA)
RNA: B1 RNA with A25U, A27C, C28U, A31C
DNA 1: CAATCTGAATTCCGGTCTCCC
DNA 2: TGGTGGCTACGACGGGATT
B10: AGUGCCU (DNA:RNA)
RNA: B1 RNA with A27U, C28G, G29C, G30C, A31U
DNA 1: CAATCTGAATTCCGGTCTCCC
DNA 2: TGGTGGCTACGACGGGATT
B11: GUGUGCC (DNA:RNA)
RNA: B1 RNA with A25G, G26U, A27G, C28U, G30C, A31C
DNA 1: CAATCTGAATTCCGGTCTCCC
DNA 2: TGGTGGCTACGACGGGATT
B12: ACUUGCG (DNA:RNA)
RNA: B1 RNA with G26C, A27U, C28U, G30C, A31G
DNA 1: CAATCTGAATTCCGGTCTCCC
DNA 2: TGGTGGCTACGACGGGATT
B13: CAGUGCC (DNA:RNA)
RNA: B1 RNA with A25C, G26A, A27G, C28U, G30C, A31C
DNA 1: CAATCTGAATTCCGGTCTCCC
DNA 2: TGGTGGCTACGACGGGATT
B14: UUGUGCC (DNA:RNA)
RNA: B1 RNA with A25U, G26U, A27G, C28U, G30C, A31C
DNA 1: CAATCTGAATTCCGGTCTCCC
DNA 2: TGGTGGCTACGACGGGATT
B15: UGGCUUG (DNA:RNA)
RNA: B1 RNA with A25U, A27G, G29U, G30U, A31G
DNA 1: CAATCTGAATTCCGGTCTCCC
DNA 2: TGGTGGCTACGACGGGATT
B16: CAGUGCG (DNA:RNA)
RNA: B1 RNA with A25C, G26A, A27G, C28U, G30C, A31G
DNA 1: CAATCTGAATTCCGGTCTCCC
DNA 2: TGGTGGCTACGACGGGATT
B17: ACUUGCC (DNA:RNA)
RNA: B1 RNA with G26C, A27U, C28U, G30C, A31C
DNA 1: CAATCTGAATTCCGGTCTCCC
DNA 2: TGGTGGCTACGACGGGATT
B18: CCGUGCC (DNA:RNA)
RNA: B4 RNA with C27G, A28U, A29G, U30C, U31C
DNA 1: CAATCTGAATTCCGGTCTCCC
DNA 2: TGGTGGCTACGACGGGATT
B19: UUGCCAC (DNA:RNA)
RNA: B1 RNA with A25U, G26U, A27G, G29C, G30A, A31C
DNA 1: CAATCTGAATTCCGGTCTCCC
DNA 2: TGGTGGCTACGACGGGATT
B20: UCCUGGC (DNA:RNA)
RNA: B1 RNA with A25U, G26C, A27C, C28U, A31C
DNA 1: CAATCTGAATTCCGGTCTCCC
DNA 2: TGGTGGCTACGACGGGATT
B21: CCUUAUC (DNA:RNA)
RNA: B4 RNA with C27U, A28U, U31C
DNA 1: CAATCTGAATTCCGGTCTCCC
DNA 2: TGGTGGCTACGACGGGATT
B22: AAAUGUC (DNA:RNA)
RNA: B1 RNA with G26A, C28U, G30U, A31C
DNA 1: CAATCTGAATTCCGGTCTCCC
DNA 2: TGGTGGCTACGACGGGATT
B23: CUAUAGG (DNA:RNA)
RNA: B1 RNA with A25C, G26U, C28U, G29A, A31G
DNA 1: CAATCTGAATTCCGGTCTCCC
DNA 2: TGGTGGCTACGACGGGATT
B24: CUGCGUG (DNA:RNA)
RNA: B1 RNA with A25C, G26U, A27G, G30U, A31G
DNA 1: CAATCTGAATTCCGGTCTCCC
DNA 2: TGGTGGCTACGACGGGATT
B25: CCUAGCA (DNA:RNA)
RNA: B4 RNA with C27U, A29G, U30C, U31A
DNA 1: CAATCTGAATTCCGGTCTCCC
DNA 2: TGGTGGCTACGACGGGATT
B26: UUGCUUG (DNA:RNA)
RNA: B1 RNA with A25U, G26U, A27G, G29U, G30U, A31G
DNA 1: CAATCTGAATTCCGGTCTCCC
DNA 2: TGGTGGCTACGACGGGATT
B27: UCCUUGC (DNA:RNA)
RNA: B4 RNA with C25U, A28U, A29U, U30G, U31C
DNA 1: CAATCTGAATTCCGGTCTCCC
DNA 2: TGGTGGCTACGACGGGATT
B28: UCCGUGC (DNA:RNA)
RNA: B4 RNA with C25U, A28G, A29U, U30G, U31C
DNA 1: CAATCTGAATTCCGGTCTCCC
DNA 2: TGGTGGCTACGACGGGATT
B29: GUGCUUG (DNA:RNA)
RNA: B1 RNA with A25G, G26U, A27G, G29U, G30U, A31G
DNA 1: CAATCTGAATTCCGGTCTCCC
DNA 2: TGGTGGCTACGACGGGATT
B30: UUGUUGC (DNA:RNA)
RNA: B1 RNA with A25U, G26U, A27G, C28U, G29U, A31C
DNA 1: CAATCTGAATTCCGGTCTCCC
DNA 2: TGGTGGCTACGACGGGATT
B31: GUCGUGC (DNA:RNA)
RNA: B1 RNA with A25G, G26U, A27C, C28G, G29U, A31C
DNA 1: CAATCTGAATTCCGGTCTCCC
DNA 2: TGGTGGCTACGACGGGATT

Substitutions are numbered along the chain they refer to; changes in the protein carry UniProt numbers. Whole data set: some 16,000 sequences, median “ka relative to ugcaugu” near 0.096, cut for the highest 2% near 0.35. The sample holds the highest values, similar sequences and a random draw of the others, so the mix is not that of the screen.

The assay concerns the target T1, RBFOX1 RRM RbFoxmut (Fox-RRM*). The assay is described as follows: EMSA; HiTS-Eq, 1 nM pool, 10 min; buffer printed only for the single-RNA assays: 10 mM Tris pH 7.5, 150 mM NaCl, 3.4 mM EDTA, 0.001% NP-40, 30 C. To be noted: tags: His6 N-terminal (pET28a); label: 5' 32P. In outline: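 Purified wild-type or mutant RbFox RRM at increasing concentrations was equilibrated with 1 nM of 5′-radiolabelled RNA carrying 7 randomized nucleotides for 10 min in 50 µL. Unbound RNA was separated by 8% native PAGE and sequenced. Relative association constants came from read-count changes of each RNA species compared with the control reaction, normalised to the cognate motif.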
For orientation: A gel shift assay detects complexes by their altered migration in electrophoresis.
Consider B1, for which the binding signal is 0.0873 KA relative to UGCAUGU.
As to B2, the binding signal was 0.0894 KA relative to UGCAUGU.
To B3 belongs 0.121 KA relative to UGCAUGU; to B4, 0.0634 KA relative to UGCAUGU.
In the case of B5, the binding signal was 0.17 KA relative to UGCAUGU.
Turning to B6, the binding signal was 0.114 KA relative to UGCAUGU.
In the case of B7 it was 0.112 KA relative to UGCAUGU; in that of B8, 0.0682 KA relative to UGCAUGU; in that of B9, 0.119 KA relative to UGCAUGU.
Turning to B10, the binding signal was 0.0968 KA relative to UGCAUGU.
Regarding B11, the binding signal was 0.22 KA relative to UGCAUGU.
Regarding B12, the binding signal is 0.156 KA relative to UGCAUGU.
Turning to B13, the binding signal was 0.402 KA relative to UGCAUGU.
As to B14, the binding signal was 0.46 KA relative to UGCAUGU.
In the case of B15 it was 0.92 KA relative to UGCAUGU; in that of B16, 0.148 KA relative to UGCAUGU.
Turning to B17, the binding signal is 0.372 KA relative to UGCAUGU.
Turning to B18, the binding signal is 0.264 KA relative to UGCAUGU.
Take B19: the binding signal was 0.0642 KA relative to UGCAUGU.
With B20, the binding signal is 0.128 KA relative to UGCAUGU.
As to B21, the binding signal is 0.0522 KA relative to UGCAUGU.
For B22, the binding signal is 0.145 KA relative to UGCAUGU.
B23: the binding signal is 0.0751 KA relative to UGCAUGU.
Take B24: the binding signal was 0.232 KA relative to UGCAUGU.
On to B25, for which the binding signal is 0.119 KA relative to UGCAUGU.
B26: the binding signal was 0.503 KA relative to UGCAUGU.
On to B27, for which the binding signal was 0.108 KA relative to UGCAUGU.
As for B28, the binding signal is 0.084 KA relative to UGCAUGU.
On to B29, for which the binding signal is 0.511 KA relative to UGCAUGU.
With B30, the binding signal was 0.148 KA relative to UGCAUGU.
Regarding B31, the binding signal was 0.167 KA relative to UGCAUGU.

The values are drawn from paper PMC9911399, “Two distinct binding modes provide the RNA-binding protein RbFox with extraordinary sequence specificity”.
